About 79,000 compounds went through this panel and 15% of them were active in at least one assay; those are over-represented in the sample as a whole. Values without a mark were called inactive. Calls of active or inactive are those of the source. Cut-off read from the data, not from the text of the source: active = growth inhibition above about 70%; inactive = the rest.
How the values were obtained:
[1] = NCI Yeast Anticancer Drug Screen. Data for the rad50 strain (AID 155);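 note: 0% = growth of vehicle-only cultures of the same strain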; settings: S. cerevisiae rad50 strain growth inhibition; at 50.0 µM; hits give high values
In short: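 Growth of the mutant yeast was measured after compound exposure and referenced to vehicle-treated cultures.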

[2] = NCI Yeast Anticancer Drug Screen. Data for the mec2-1 strain (AID 157); settings: S. cerevisiae mec2-1 strain, at 50.0 µM, hits give high values
In short: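 Compounds were applied to mec2-1 yeast cells. Their growth was then compared with that of vehicle-treated cultures to give growth inhibition.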

[3] = NCI Yeast Anticancer Drug Screen. Data for the sgs1 mgt1 strain (AID 161);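 note: 0% = growth of cultures given vehicle only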; settings: S. cerevisiae sgs1 mgt1 strain, at 50.0 µM, hits give high values
In short: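 Percent growth inhibition was derived by comparing compound-exposed mutant yeast with vehicle-exposed cultures. The strain carries alterations in DNA damage repair.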

[4] = NCI Yeast Anticancer Drug Screen. Data for the cln2 rad14 strain (AID 165);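 note: 0% = growth equal to vehicle treated cultures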; settings: S. cerevisiae cln2 rad14 strain, at 50.0 µM, hits give high values
In short: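 Strain: cln2 rad14 yeast, altered in cell cycle control and DNA damage repair. Read-out: growth inhibition vs vehicle.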

[5] = NCI Yeast Anticancer Drug Screen. Data for the bub3 strain (AID 167); settings: S. cerevisiae bub3 mutant strain, at 50.0 µM, hits give high values
In short: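 Whole-cell yeast assay. The mutant strain was incubated with compounds, and growth inhibition was determined by comparison with vehicle-treated cells.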

[6] = NCI Yeast Anticancer Drug Screen. Data for the mlh1 rad18 strain (AID 175); settings: S. cerevisiae mlh1 rad18 strain growth inhibition; at 50.0 µM; hits give high values
In short: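 A repair-deficient yeast strain is exposed to test compound, and growth is scored relative to vehicle-treated controls.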

Row | SMILES | growth inhibition [1] | growth inhibition [2] [%] | growth inhibition [3] | growth inhibition [4] [%] | growth inhibition [5] [%] | growth inhibition [6]
1 | O=C(/C(=C\c1ccc(Cl)cc1)c1ccccc1)c1ccccc1 | -38% | -29.5 | 4.9% | 5.95 | -23.4 | -16.1%
2 | O=C1c2ccccc2C(=O)N1CCOCCOCCOCCN1C(=O)c2ccccc2C1=O | 9.4% | -5.95 | -0.75% | -12.3 | -2.75 | -36%
3 | CC(/C=N\NC(=S)SCc1ccccc1)=N/N=C(N)N | 52.4% | 50.2 | 57.2% | -3.7 | 52.9 | 64.6%
4 | NNC(=O)CSc1ncnc2nc[nH]c12 | 1.3% | 9.8 | 0.55% | -3 | 9.65 | -0.5%
5 | O=C(Nc1ccc(Cl)c(Cl)c1)c1ccc(Cl)cc1 | 2% | 11.3 | 7.65% | 8.2 | 19.1 | 13%
6 | O=C(CNc1c(Cl)cccc1Cl)NC1C=Cc2ccc(S(=O)(=O)Nc3c(Cl)cccc3Cl)cc2C1=O (stereo unspecified) | 36.2% | 12.9 | 49% | 5.35 | 19 | 22%
7 | CCCc1ccc(N=Nc2ccc(C(=O)O)cc2)cc1 | -1.25% | -3.4 | -2.9% | -11.9 | -11.9 | 0.7%
8 | O=C(NN1C(=O)C(Cl)C1c1cccc(Cl)c1)c1ccccc1O (stereo unspecified) | -58.4% | -29.2 | -8.35% | -26.6 | -40.2 | -17.1%
9 | CC1CCCC1N (stereo unspecified) | -13.7% | -12.5 | -24.5% | -27.1 | -5.85 | -7.5%
10 | CS/N=C(/c1ccc(/C(=N/SC)N(C)C)cc1)N(C)C | 0.9% | -8.5 | 8.8% | -5.35 | -24.4 | 5.75%
11 | S=C(Nc1ccccc1)Nc1ccc(NC(=S)Nc2ccccc2)cc1 | 8.25% | -0.25 | -3.6% | -4.95 | -8.45 | -52.2%
12 | COc1ccc(CC[n+]2cccc(/C(=N/O)c3ccccc3)c2)cc1OC | 46.9% | -8.3 | 25.2% | 2.7 | 8.25 | 6.35%
13 | CC(=O)Nc1ccc(S(=O)(=O)Nc2ccc([N+](=O)[O-])cc2)cc1 | -37.4% | -40 | -22.8% | -8.65 | -31.9 | -36%
14 | CN(C)C(=O)NCc1cccnc1 | -21.8% | 10.9 | 0.35% | -78.2 | -3.45 | -10.7%
15 | Cc1ccc(-n2cc(-c3ccc(Cl)cc3)c3c(NNC(=S)NCc4ccccc4)ncnc32)cc1 | 30.9% | 35 | 52.5% | 32.4 | 40.7 | 11.1%
16 | O=c1c(O)c(-c2ccccc2)oc2cc(O)cc(O)c12 | 24.5% | 4.4 | 40.9% | 25.8 | 27.4 | 28.7%
17 | O=[N+]([O-])c1ccc(/C(=C/c2ccc(F)cc2)S(=O)(=O)c2ccccc2)o1 | 37.4% | 19.4 | 50.3% | -0.65 | 8.4 | 39.4%
18 | CC1(C)C(=O)c2cc3ccc4ccccc4c3cc2C(C)(C)C1(C)C | -1.25% | -4.25 | 1.2% | 43.6 | 2.75 | -7%
19 | O=C(Nc1cccc(Cl)c1)Oc1cccnc1 | -5.1% | -29.9 | 7.7% | -4.55 | -2.85 | -12.6%
20 | Cc1cccc(Cl)c1NC(=O)Nc1ccc(C#N)cc1 | 15.4% | -10.6 | 17.9% | 5.35 | -3.45 | -1%
21 | O=c1[nH][nH]c(=O)c2c1ccc1oc3ccccc3c12 | -13.8% | 0.55 | -20.7% | 28.2 | 2.55 | 4.4%

Row | SMILES | growth inhibition [1] | growth inhibition [2] [%] | growth inhibition [3] | growth inhibition [4] [%] | growth inhibition [5] [%] | growth inhibition [6]
22 | Cc1cccc(Cl)c1NC(=O)c1cccc(C(=O)Nc2c(C)cccc2Cl)c1 | 9.3% | 4.45 | 15.4% | -30.3 | -2.5 | 27.6%
23 | COc1ccc(C2CC(=O)C(C(=O)OC3CCCCC3)C2c2ccc(OC)cc2)cc1 (stereo unspecified) | 13.9% | 16.2 | 15.8% | 28.1 | -3.25 | 19.5%
24 | OCN(CO)c1ccc2c(c1)Cc1cc(Cl)ccc1-2 | 0.35% | -24.1 | -2.2% | 22.4 | 13.1 | 12.7%
25 | NC(=O)CNC(=O)CN1C(=O)c2ccccc2C1=O | 9.05% | -14.6 | -13.1% | 8.65 | 2.1 | -4.2%
26 | c1ccc2c3[n+](ccc2c1)CCC[n+]1ccc2ccccc2c1-3 | 75.1% (active) | 38 | 85% (active) | 60 | 18.3 | 79% (active)
27 | CN(C)C=Nc1ccn(CCO)c(=O)n1 | 21.6% | -16.9 | 23.6% | 19.1 | 21.9 | 33.2%
28 | CC(C)C1=CC(=Nc2ccc(N(C)C)cc2)C=CC1=O | -1.35% | 6.4 | 9.5% | -29.2 | 18 | -13.1%
29 | N=C(N)SCc1cccc2ccc3cccc(CSC(=N)N)c3c12 | 4.05% | 8.5 | 17.4% | -3.1 | 2.6 | 30.9%
30 | CCCCCCCCCCCCCCCCCC(=O)OCC1OC(OC)C(NC(=O)N(CCCl)N=O)C(O)C1O (stereo unspecified) | 16.3% | -6.85 | -4.8% | 13.7 | 21.4 | 9.15%
31 | CC(C)C1OCC(CO)([N+](=O)[O-])CO1 (stereo unspecified) | -45% | -18.4 | -21.8% | -54.5 | 1.35 | -6.15%
32 | CC(C)CCCC(C)C1CCC2C3CCC4=CC(=O)C=CC4(C)C3CCC12C (stereo unspecified) | 45.1% | 35.2 | 47.6% | 19.1 | 0.85 | 41%
33 | CC(C)(N)CNc1ccccc1 | -0.55% | -4.95 | -9.85% | -11.1 | 15.7 | -4.4%
34 | [O-][n+]1onc2c1CCC(=N\O)/C2=N/Nc1ccccc1 | -1.55% | -1.05 | -15.1% | 34.9 | 18.6 | 11.3%
35 | CCCCOC(=O)c1cccc(C(=O)OCCCC)n1 | -20.9% | -18.9 | -14.1% | -5.6 | -11.5 | -22.8%
36 | CC1CC(C)OC(c2ccccc2)O1 (stereo unspecified) | 19.1% | -1.5 | -2.7% | -20.1 | -5 | 19.7%
37 | c1cc[n+](-c2nc3ccccc3[n-]2)cc1 | 2.75% | -7 | 6.25% | -18.5 | -13.8 | 3.5%
38 | CCN(CC)CCC(=O)c1ccc(C)cc1 | -37.4% | -46.8 | -26.1% | 11.2 | 0.5 | -23.1%
39 | NC(CCC(=O)O)C(=O)NC(Cc1c[nH]c2ccccc12)C(=O)O (stereo unspecified) | -12.7% | 12.3 | -5.05% | -23.1 | -22.4 | -24.6%
40 | CN1C(c2ccco2)NC(=O)C12CCN(Cc1ccccc1)CC2 (stereo unspecified) | 24.8% | 7.25 | 15.2% | 10.2 | 16.8 | 16.1%
41 | CCCCC(=O)NC1=CC(=O)c2ccccc2C1=O | 41.2% | 30.4 | 47.1% | 29.6 | 56.1 | 45.8%
